This passage reports Potency and outcome results from PubChem BioAssay (NCATS).

Records with an inconclusive call do not appear. Calls of active or inactive are those of the source. Unless noted, calls come from the whole dose curve; as a rule, active = well fitted curve in the direction sought with a large enough effect; inconclusive = small, poorly fitted or top-dose-only effect, or another doubt; inactive = no such curve, though single readings can be large; an effect the other way counts as inactive or inconclusive.

A short description of assay [1]: Cytometry Cell-Based qHTS for Inhibitors of the mTORC1 Signaling Pathway in MEF cells (AID 2668).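 Note: Tsc2-/- p53-/- mouse embryonic fibroblasts stably re-expressing wild-type Tsc2; percent cells positive for phospho-rpS6 Ser235/236 relative to propidium iodide stain.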 Summed up:
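MEFs (Tsc2-/-, p53-/- stably expressing WT Tsc2) treated 24 h at 37 degree Celsius, fixed, stained with Alexa-488 anti-phospho-rpS6 Ser235/236 and propidium iodide; Acumen laser scanning. Reported as % positive cells, phospho-S6 normalized to PI.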
(qHTS replaces the single test concentration by a dilution series.)

Assay [2] can be described thus: Validation screen for inhibitors of Lassa infection (AID 463096; calls by dose curve).
Assay [3] can be described thus: Validation screen for small molecules that induce DNA re-replication in MCF 10A normal breast cells (AID 463097). Note: nearly all actives have a fitted effect of over 60% in size. The method in brief:
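MCF 10A cells exposed to compound 48 hr at 37 C, 5% CO2, then Hoechst-stained 40 min. Laser-scanning imaging of nuclear DNA content (405 nm ex, 500-530 nm em); re-replication scored as rise in nuclei with elevated fluorescence intensity.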

In assay [4] the target is Tumor susceptibility gene 101 protein (Homo sapiens) (UniProt Q99816). The experiment in a line: qHTS Validation Assay for Iinhibitors of HIV-1 Budding by Blocking the Interaction of PTAP/TSG101 (AID 485342; calls by dose curve). Summed up:
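Tsg101 binding domain (10 uM) with FITC-labeled PTAP peptide (50 nM) in HEPES pH 7.5 buffer, 20 min at r.t. with compounds. Binding measured by fluorescence polarization.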

Assay [5] in a line: qHTS Validation Assay to Find Inhibitors of Chronic Active B-Cell Receptor Signaling (AID 485345; active = well fitted curve in the direction sought with a large enough effect in the main read-out, with a control signal flat, not every such curve was filed as active). The method in brief:
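Read-out: ratio of filter-corrected green (IkappaBalpha fusion) to red (native) luciferase signal in doxycycline-induced TMD8 cells after 4 h at 37C. Titration spanned 46 uM–3 nM; Data were normalised to basal cells and 10 uM MG-132 wells.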

Assay [6] deals with Beta-2 adrenergic receptor (Homo sapiens) (UniProt P07550). The experiment in a line: qHTS validation assay of beta-arrestin-biased ligands of beta2-adrenergic receptor (AID 485366). The method in brief:
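Tango cells expressing recombinant beta2-AR and beta-arrestin with tTA-driven luciferase, in DMEM with 1% FBS. Compounds were titrated up to 46 microM for 18 hr at 37 degrees C. Luminescence was read 15 min after substrate; curves were fitted and class-assigned.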

Assay [7] has as its target ATP-dependent 6-phosphofructokinase (Trypanosoma brucei brucei) (UniProt O15648). The experiment in a line: qHTS Validation Assay to Find Inhibitors of T. brucei phosphofructokinase (AID 485368). The note with it: T. brucei PFK enzyme assay, qHTS 7-point titration; at 57.5 µM (top of the series). Summed up:
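Activity was read as ADP production by luminescence (ADP-Glo) after 45 min at room temperature. The enzyme was 1.25nM PFK in 0.1M TEA pH 8.0 with 0.5 mM F6P, 0.1mM ATP and 5 mM MgCl2. Compounds were titrated up to 57 uM and % activity normalized to no-enzyme and full-enzyme controls.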

Assay [8] in a line: Quantitative high throughput screen for delayed death inhibitors of the malarial parasite plastid, 96 hour incubation (AID 488745). Note: nearly all actives have a fitted effect of over 70% in size. Note: potency is the fitted concentration of half-maximal effect. Summed up: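 P. falciparum carrying an integrated firefly luciferase reporter, grown in erythrocytes (2% hematocrit, 0.1% parasitemia final) in RPMI 1640/0.5% Albumax, was exposed to compound for 96 h (two generations) at 37 C, 5% CO2. Luminescence decrease indicated growth inhibition.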

A short description of assay [9]: Quantitative high throughput screen for delayed death inhibitors of the malarial parasite plastid, 48 hour incubation (AID 488752). Note: nearly all actives have a fitted effect of over 65% in size. Summed up:
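Erythrocytes infected with P. falciparum carrying an integrated firefly luciferase reporter (2% hematocrit, 0.1% parasitemia final) were exposed to compounds in RPMI 1640/0.5% Albumax for 48 h at 37 C, 5% CO2. Growth inhibition was scored as reduced luminescence.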

Assay [10] has as its target Thioredoxin reductase 1, cytoplasmic (Rattus norvegicus) (UniProt O89049). The experiment in a line: qHTS Assay for Substrates of Mammalian Selenoprotein Thioredoxin Reductase 1 (TrxR1) (AID 488772).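 Note: NADPH fluorescence in the first read after selenite addition and not the 8 min delta; a drop in NADPH fluorescence below the no-compound background marks a TrxR1 substrate.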 The method in brief:
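Quantitative HTS in Tris-HCl buffer at pH 7.5 with EDTA and Tween-20, using rat TrxR1, 400 uM NADPH and 400 uM selenite (final). A fall in initial NADPH fluorescence relative to background marked substrate behaviour.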

For assay [11] the target is unchanged. The experiment in a line: qHTS Assay for Inhibitors of Mammalian Selenoprotein Thioredoxin Reductase 1 (TrxR1) (AID 488773).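 Note: drop in NADPH fluorescence over an 8 min run after selenite addition; nearly all actives have a fitted effect of over 40% in size.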 The note with it: Potency: inhibition. The method in brief:
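Steps: enzyme (90 nM) plus NADPH (400 uM final), 5 min at ~22 deg C; compound added, 15 min; selenite (400 uM final) added; fluorescence followed for 8 min. Concentration-response curves derived from the normalized delta values.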

Assay [12] has as its target Flap endonuclease 1 (Homo sapiens) (UniProt P39748). The experiment in a line: qHTS Validation Assay for the Inhibitors of Human Flap endonuclease 1 (FEN1) (AID 488816). Summed up:
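Readings taken at 0 and 15 min after starting the reaction with 50 nM (final) substrate supplied the signal. Compounds had first sat with 10 nM FEN1 reagent for 15 min at room temperature. Values come from Hill-equation concentration-response fits.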

For assay [13], the target named is M-phase phosphoprotein 8 (Homo sapiens) (UniProt Q99549). The experiment in a line: qHTS Validation Assay for Inhibitors for MPP8 Chromodomain Interactions with Methylated Histone Tails (AID 488949). Note: top concentration of the series differs between compounds; nearly all actives have a fitted effect of over 55% in size. The method in brief: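 MPP8 (50 nM) was pre-bound to 50 nM biotinylated H3(1-18)K9me3 peptide in PBS pH 7.4 with 0.01% Tween-20. Compounds were then added for 30 min at room temperature, and complex disruption was read by AlphaScreen with streptavidin donor and nickel-chelate acceptor beads.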

Assay [14] has as its target Chromobox protein homolog 1 (Homo sapiens) (UniProt P83916). The experiment in a line: qHTS Validation Assay for Inhibitors of HP1-beta Chromodomain Interactions with Methylated Histone Tails (AID 488953).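 Note: loss of AlphaScreen luminescence from HP1-beta binding biotinylated H3K9me3 peptide; nearly all actives have a fitted effect of over 50% in size.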 Summed up: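 HP1-beta (50 nM) was preincubated 30 min at room temperature with biotinylated H3(1-18)K9me3 peptide (50 nM) in PBS pH 7.4, 0.01% Tween-20, then with compounds 30 min. AlphaScreen signal was read after streptavidin donor/nickel chelate acceptor beads (10 ug/mL final).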

The target in assay [15] is Methanococcus maripaludis chaperonin (MmCpn) (UniProt Q6LX38). The experiment in a line: High-Throughput Screening for Modulators of Cytosolic Chaperonin Activity: MmCpn Primary Screen (AID 488978).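 Note: 50 nM MmCpn enzyme hydrolysing 30 µM ATP at 37 °C.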 The method in brief: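 MmCpn at 50 nM final was preincubated 5 min at RT with compound. ATP was then added at 30 uM final for 10 min at 37 C. ADP formed was detected by Transcreener HTRF (665/590 nm).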

Assay [16] deals with Transient receptor potential cation channel subfamily V member 1 (Homo sapiens) (UniProt Q8NER1). The experiment in a line: HTS Assay for Compounds that Act as Enhancers of the Vanilloid Receptor 1 (AID 488979). The method in brief:
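Calcium influx kinetics via Fluo-8 (480/520 nm) in TRPV1-expressing cells, 2000/well cultured overnight at 35.5C. Compound-alone read 3 min (agonist phase), followed by EC20 capsaicin challenge for 2 min (enhancer phase).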

The target of assay [17] is Thyrotropin receptor (Homo sapiens) (UniProt P16473). The experiment in a line: qHTS Assay for Antagonists of the Thyroid Stimulating Hormone Receptor (AID 488980). Summed up: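 TSHR-transfected HEK293 cells (2000/well) in HEPES-buffered HBSS with 70 uM RO 20-1724 were stimulated with 4 nM TSH (EC80, final) in the presence of compound. cAMP was measured by HTRF competition after lysis and 30 min at RT.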

Assay [18] has as its target D(1A) dopamine receptor (Homo sapiens) (UniProt P21728). The experiment in a line: HTS Assay for Allosteric Agonists of the Human D1 Dopamine Receptor: Primary Screen for Agonists (AID 488981). The method in brief:
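Calcium flux in an inducible, force-coupled HEK293 Trex D1 line (overnight at 30 C): agonist mode is the 180 s kinetic read after compound; potentiator mode is the following 180 s read after dopamine at EC20.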

The target in assay [19] is DNA polymerase III PolC-type (Bacillus subtilis (strain 168)) (UniProt P13267). The experiment in a line: qHTS Validation Assay for the Inhibitors of DNA Replication in Gram-Positive Bacteria (AID 485295).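 Note: PicoGreen fluorescence of double-stranded DNA made on primed circular M13 template.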 The method in brief:
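Reconstituted B. subtilis Pol III holoenzyme (PolC, beta clamp, SSB, primase) preincubated with compound, then M13Gori single-stranded circular template with dNTPs/NTPs added; room temperature reaction. Stopped with EDTA/PicoGreen; dsDNA fluorescence read, EDTA as full-inhibition control.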

The target in assay [20] is Ubiquitin carboxyl-terminal hydrolase 2 (Homo sapiens) (UniProt O75604). The experiment in a line: qHTS Validation Assay for Inhibitors of Ubiquitin-specific Protease USP2a Using CHOP2 as the Reporter (AID 463106). The method in brief:
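10nM USP2 core + cpd, 30min RT; add 25nM Ub-CHOP2/25nM substrate; 60min RT; FI 485/531nm. Buffer Tris pH 8.0, CaCl2, BME, CHAPS. Norm. to NEM = 100% inhibition; time-zero read flags fluorescent artifacts.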

Sequence of Thioredoxin reductase 1, cytoplasmic (Rattus norvegicus) (O89049 whole entry, looked up): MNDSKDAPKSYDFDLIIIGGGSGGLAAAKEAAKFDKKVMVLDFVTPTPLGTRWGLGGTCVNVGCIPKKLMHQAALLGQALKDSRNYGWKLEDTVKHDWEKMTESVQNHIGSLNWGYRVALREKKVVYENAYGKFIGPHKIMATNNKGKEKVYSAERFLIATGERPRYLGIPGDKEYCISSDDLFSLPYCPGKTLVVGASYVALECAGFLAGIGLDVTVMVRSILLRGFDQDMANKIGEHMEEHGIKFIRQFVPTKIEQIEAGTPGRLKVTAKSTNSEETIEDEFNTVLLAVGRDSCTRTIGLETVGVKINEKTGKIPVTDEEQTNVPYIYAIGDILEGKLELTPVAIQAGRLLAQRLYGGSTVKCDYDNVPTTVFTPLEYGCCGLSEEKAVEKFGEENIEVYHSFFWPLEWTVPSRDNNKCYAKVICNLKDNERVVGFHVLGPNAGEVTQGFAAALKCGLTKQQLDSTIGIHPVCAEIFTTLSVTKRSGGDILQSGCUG
Sequence of Thyrotropin receptor (Homo sapiens) (P16473 whole entry, looked up): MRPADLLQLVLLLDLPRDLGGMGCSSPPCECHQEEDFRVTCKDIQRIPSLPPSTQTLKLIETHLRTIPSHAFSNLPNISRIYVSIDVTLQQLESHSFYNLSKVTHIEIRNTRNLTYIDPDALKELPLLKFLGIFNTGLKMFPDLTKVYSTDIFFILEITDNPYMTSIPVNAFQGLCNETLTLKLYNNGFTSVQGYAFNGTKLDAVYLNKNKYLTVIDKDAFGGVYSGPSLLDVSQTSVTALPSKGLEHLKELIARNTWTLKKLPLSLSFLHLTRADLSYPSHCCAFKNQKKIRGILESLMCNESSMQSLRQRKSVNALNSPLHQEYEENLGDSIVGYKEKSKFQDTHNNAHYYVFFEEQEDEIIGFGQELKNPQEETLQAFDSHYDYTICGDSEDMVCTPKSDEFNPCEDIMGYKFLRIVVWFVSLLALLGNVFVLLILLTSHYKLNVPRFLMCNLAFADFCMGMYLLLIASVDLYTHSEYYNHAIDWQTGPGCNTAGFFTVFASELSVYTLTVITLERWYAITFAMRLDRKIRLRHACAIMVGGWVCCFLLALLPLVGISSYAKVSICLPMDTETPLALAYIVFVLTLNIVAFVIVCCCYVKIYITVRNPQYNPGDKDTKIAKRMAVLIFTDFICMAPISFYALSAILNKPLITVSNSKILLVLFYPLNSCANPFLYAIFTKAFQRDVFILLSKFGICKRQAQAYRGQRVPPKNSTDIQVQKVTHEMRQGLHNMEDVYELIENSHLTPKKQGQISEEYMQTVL
Sequence of M-phase phosphoprotein 8 (Homo sapiens) (Q99549 whole entry, looked up): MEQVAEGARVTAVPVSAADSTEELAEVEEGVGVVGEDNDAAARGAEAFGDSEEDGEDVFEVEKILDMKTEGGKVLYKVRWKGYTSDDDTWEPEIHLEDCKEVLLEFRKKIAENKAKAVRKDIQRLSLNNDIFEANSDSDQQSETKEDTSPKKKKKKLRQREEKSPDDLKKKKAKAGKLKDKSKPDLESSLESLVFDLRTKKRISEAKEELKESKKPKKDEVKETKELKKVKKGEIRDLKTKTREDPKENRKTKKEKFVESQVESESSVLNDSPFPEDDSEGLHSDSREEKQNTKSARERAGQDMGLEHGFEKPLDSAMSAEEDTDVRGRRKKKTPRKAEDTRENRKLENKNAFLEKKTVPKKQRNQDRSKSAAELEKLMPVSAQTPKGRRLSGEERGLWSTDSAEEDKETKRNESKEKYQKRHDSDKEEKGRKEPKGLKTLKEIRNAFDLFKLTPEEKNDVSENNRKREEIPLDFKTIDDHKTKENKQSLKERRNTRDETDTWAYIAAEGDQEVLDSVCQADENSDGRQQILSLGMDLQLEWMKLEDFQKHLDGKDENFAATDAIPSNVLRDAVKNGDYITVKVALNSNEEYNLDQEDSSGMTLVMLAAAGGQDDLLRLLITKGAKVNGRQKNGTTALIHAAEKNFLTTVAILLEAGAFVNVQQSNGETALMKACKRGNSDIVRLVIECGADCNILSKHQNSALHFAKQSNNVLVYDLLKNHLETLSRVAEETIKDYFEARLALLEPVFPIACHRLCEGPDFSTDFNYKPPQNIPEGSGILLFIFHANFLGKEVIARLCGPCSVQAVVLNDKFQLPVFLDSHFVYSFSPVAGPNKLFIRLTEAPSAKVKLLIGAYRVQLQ
Sequence of Flap endonuclease 1 (Homo sapiens) (P39748 whole entry, looked up): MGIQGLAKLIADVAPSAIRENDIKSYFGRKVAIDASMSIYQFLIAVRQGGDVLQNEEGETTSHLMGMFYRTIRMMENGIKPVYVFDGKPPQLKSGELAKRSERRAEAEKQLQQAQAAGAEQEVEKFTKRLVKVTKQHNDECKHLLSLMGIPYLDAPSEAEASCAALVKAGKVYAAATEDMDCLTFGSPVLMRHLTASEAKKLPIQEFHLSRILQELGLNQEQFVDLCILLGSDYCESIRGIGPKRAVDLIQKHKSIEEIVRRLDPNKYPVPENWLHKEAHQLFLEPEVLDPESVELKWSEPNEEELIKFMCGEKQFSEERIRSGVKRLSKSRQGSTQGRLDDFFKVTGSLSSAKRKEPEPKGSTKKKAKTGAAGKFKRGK
Sequence of Tumor susceptibility gene 101 protein (Homo sapiens) (Q99816 whole entry, looked up, the tested form may be a part): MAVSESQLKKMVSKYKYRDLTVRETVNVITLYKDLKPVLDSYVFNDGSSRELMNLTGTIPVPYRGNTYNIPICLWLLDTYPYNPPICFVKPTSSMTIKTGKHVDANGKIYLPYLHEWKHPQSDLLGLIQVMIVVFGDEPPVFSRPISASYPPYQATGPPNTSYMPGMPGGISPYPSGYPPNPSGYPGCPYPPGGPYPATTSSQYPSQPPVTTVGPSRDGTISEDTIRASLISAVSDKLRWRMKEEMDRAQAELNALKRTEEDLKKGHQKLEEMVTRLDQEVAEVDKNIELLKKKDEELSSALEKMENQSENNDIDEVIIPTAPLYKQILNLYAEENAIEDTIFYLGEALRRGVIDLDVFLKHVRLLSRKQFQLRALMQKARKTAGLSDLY
Sequence of ATP-dependent 6-phosphofructokinase (Trypanosoma brucei brucei) (O15648 whole entry, looked up): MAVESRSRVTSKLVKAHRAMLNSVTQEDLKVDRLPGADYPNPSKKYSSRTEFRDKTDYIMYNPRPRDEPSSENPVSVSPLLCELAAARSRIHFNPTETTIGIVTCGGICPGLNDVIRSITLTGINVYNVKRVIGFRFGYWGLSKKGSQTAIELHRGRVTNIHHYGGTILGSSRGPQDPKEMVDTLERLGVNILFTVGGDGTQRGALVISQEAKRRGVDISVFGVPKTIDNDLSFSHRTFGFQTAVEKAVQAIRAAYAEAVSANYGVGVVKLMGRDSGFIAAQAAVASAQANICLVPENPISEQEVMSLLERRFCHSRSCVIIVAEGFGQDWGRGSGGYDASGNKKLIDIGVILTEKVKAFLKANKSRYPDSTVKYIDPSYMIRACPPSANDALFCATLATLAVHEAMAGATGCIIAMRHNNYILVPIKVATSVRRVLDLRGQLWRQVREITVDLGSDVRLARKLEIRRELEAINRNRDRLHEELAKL
Sequence of Chromobox protein homolog 1 (Homo sapiens) (P83916 whole entry, looked up): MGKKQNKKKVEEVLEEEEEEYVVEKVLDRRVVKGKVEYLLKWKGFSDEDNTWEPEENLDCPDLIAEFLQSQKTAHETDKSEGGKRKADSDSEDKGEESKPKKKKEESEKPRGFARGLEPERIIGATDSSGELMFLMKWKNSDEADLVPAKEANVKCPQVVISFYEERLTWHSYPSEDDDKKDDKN
Sequence of Methanococcus maripaludis chaperonin (MmCpn) (Q6LX38 1-543): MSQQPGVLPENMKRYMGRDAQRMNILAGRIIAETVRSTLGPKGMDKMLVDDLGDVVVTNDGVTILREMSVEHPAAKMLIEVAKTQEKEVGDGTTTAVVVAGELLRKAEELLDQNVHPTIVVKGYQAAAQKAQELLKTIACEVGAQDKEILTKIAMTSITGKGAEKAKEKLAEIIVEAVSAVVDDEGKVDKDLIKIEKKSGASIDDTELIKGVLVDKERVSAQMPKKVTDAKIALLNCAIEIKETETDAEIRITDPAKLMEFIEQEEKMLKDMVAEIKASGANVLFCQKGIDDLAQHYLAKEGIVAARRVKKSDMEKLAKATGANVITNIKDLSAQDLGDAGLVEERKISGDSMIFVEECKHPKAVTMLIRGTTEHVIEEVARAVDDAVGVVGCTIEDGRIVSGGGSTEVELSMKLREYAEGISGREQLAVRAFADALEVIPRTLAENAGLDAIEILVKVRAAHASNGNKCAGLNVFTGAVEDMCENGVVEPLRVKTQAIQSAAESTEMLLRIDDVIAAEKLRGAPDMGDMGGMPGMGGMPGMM
Sequence of D(1A) dopamine receptor (Homo sapiens) (P21728 whole entry, looked up): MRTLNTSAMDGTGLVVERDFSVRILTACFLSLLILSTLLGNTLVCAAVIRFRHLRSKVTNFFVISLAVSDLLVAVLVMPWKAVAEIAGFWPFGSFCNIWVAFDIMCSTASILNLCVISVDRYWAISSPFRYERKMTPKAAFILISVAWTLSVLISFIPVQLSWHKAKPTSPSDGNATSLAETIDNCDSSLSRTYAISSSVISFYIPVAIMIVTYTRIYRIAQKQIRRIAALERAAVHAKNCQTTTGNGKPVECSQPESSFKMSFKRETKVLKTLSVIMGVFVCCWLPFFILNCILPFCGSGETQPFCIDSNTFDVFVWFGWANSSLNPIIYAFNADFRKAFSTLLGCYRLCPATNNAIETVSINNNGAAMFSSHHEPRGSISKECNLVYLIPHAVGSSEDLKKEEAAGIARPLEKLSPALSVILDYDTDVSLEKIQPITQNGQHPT
Sequence of Beta-2 adrenergic receptor (Homo sapiens) (P07550 whole entry, looked up): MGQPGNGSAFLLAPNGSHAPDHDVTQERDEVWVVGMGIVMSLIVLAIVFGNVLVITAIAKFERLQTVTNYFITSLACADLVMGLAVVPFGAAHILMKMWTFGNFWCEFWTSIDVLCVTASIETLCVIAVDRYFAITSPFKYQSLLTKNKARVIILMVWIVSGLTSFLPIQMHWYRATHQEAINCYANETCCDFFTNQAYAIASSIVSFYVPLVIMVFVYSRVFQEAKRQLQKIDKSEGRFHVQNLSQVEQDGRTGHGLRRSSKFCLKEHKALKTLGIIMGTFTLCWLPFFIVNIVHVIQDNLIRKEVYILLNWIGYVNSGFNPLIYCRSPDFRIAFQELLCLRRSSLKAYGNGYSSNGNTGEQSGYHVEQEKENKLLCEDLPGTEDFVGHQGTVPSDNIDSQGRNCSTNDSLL

On to `CCCN1CCO[C@@H]2c3cc(O)ccc3OC[C@H]21`, for which the Potency entry in assay [1], in assay [2], in [3], in assay [8], in [9] and in assay [11] was “inactive” throughout. Further, the Potency result in [12], in assay [13], in assay [14] and in assay [18] was “inactive” throughout. Moreover, the call in assay [4], in assay [5], in assay [6], in assay [7], in [10] and in assay [15] was inactive. In addition, the result in assay [16] and in [17] was inactive.

With `CCCN(CCC)C1CCc2ccc(O)cc2C1` (centres undefined), the Potency result in assay [1], in assay [2], in [3], in assay [19], in assay [8] and in [12] was “inactive” throughout. In addition, the Potency result in assay [13], in assay [14] and in assay [18] was “inactive” each time. The outcome in assay [4], in [5], in assay [6], in assay [15], in [16] and in assay [17] was inactive.

Take `CS(=N)(=O)CC[C@H](N)C(=O)O` (some centres undefined): the Potency result in [1], in [2], in assay [3], in [8], in assay [9] and in assay [11] was “inactive” each time. Also, the Potency entry in assay [12], in [13] and in [18] was “inactive” in each case. Further, the compound was classed as inactive in assay [4], in assay [5], in assay [6], in assay [7], in assay [10] and in assay [15]. The outcome in [16] and in assay [17] was inactive.

Regarding `Oc1ccc2c3c1O[C@H]1c4[nH]c5c(c4C[C@@]4(O)[C@@H](C2)N(CC2CC2)CC[C@]314)C[C@@]1(O)[C@H]2Cc3ccc(O)c4c3[C@@]1(CCN2CC1CC1)[C@H]5O4`, the Potency entry in assay [1], in [2], in assay [3], in assay [20], in assay [11] and in assay [13] was “inactive” each time. The Potency result in assay [18] was “inactive”. The call in assay [4], in [5], in assay [6], in assay [7], in assay [10] and in assay [15] was inactive. The outcome in assay [16] and in assay [17] was inactive. The Potency in assay [8] was 2080 nM (active).

For `O=C1CCCN1CC#CCN1CCCC1`, the Potency entry in [1], in [2], in assay [3], in assay [8], in assay [9] and in assay [12] was “inactive” throughout. The Potency entry in assay [13], in assay [14] and in assay [18] was “inactive” throughout. In addition, the result in [4], in assay [5], in assay [6], in assay [10], in assay [15] and in assay [16] was inactive. Moreover, the compound was classed as inactive in assay [17].

Consider `O=C(Cc1ccc(Cl)c(Cl)c1)N1CCCCC1CN1CCCC1` (centres undefined), for which the Potency entry in assay [1], in [2], in [3], in assay [12], in [13] and in [14] was “inactive” each time. Moreover, the Potency entry in [18] was “inactive”. Besides, the compound was classed as inactive in assay [4], in assay [5], in assay [6], in assay [7], in [10] and in [15]. Further, the result in assay [16] and in assay [17] was inactive.

Turning to `Clc1cnc(Oc2ccc(Oc3ncc(Cl)cc3Cl)cc2)c(Cl)c1`, the Potency entry in assay [1], in assay [2], in assay [3], in assay [8], in assay [9] and in assay [12] was “inactive” in each case. Further, the Potency entry in assay [13], in assay [14] and in [18] was “inactive” each time. For the same compound, the call in [4], in [5], in assay [6], in assay [7], in assay [10] and in assay [15] was inactive. For the same compound, the result in assay [16] and in assay [17] was inactive.
